A short description of experiment [1]: BSK_CASM3C_SRB: Viability Assessment in the BioMAP Diversity Plus: CASM3C Assay (AID 2283050).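 Note: total protein by SRB staining as cytotoxicity measure in parallel cultures.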 Conditions: primary human coronary artery smooth muscle cells.
Read-out in experiment [2]: Thrombomodulin, THBD (gene 7056)
Nature of the experiment: BSK_CASM3C_Thrombomodulin: BioMAP Diversity Plus: CASM3C Assay for Thrombomodulin Biomarker Activity (AID 2283051).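 Note: thrombomodulin protein level measured by ELISA 24 h after dosing.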 The settings on record: primary human coronary artery smooth muscle cells; actives raise or lower the signal.

Read-out in experiment [3]: Tissue Factor, F3 (gene 2152)
Description: BSK_CASM3C_TissueFactor: BioMAP Diversity Plus: CASM3C Assay for Tissue Factor Biomarker Activity (AID 2283052).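 Note: cell surface tissue factor protein level read by ELISA.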 The settings on record: primary human coronary artery smooth muscle cells; actives raise or lower the signal.

Read-out in experiment [4]: Interferon-gamma inducible Protein 10 (IP10), CXCL10 (gene 3627)
Description: BSK_hDFCGF_IP10: BioMAP Diversity Plus: hDFCGF Assay for Interferon-gamma inducible Protein 10 (IP10) Biomarker Activity (AID 2283053). Conditions: primary human foreskin fibroblasts; actives raise or lower the signal. Summed up: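 IP-10 levels, quantified by ELISA, are taken from human foreskin fibroblast cultures 24 h after chemical treatment, with DMSO serving as negative control and baseline for bidirectional analysis.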

Read-out in experiment [5]: Urokinase-type plasminogen activator receptor (uPAR), PLAUR (gene 5329)
Nature of the experiment: BSK_CASM3C_uPAR: BioMAP Diversity Plus: CASM3C Assay for Urokinase-type plasminogen activator receptor (uPAR) Biomarker Activity (AID 2283054).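 Note: cell-surface uPAR protein level quantified by ELISA.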 The settings on record: primary human coronary artery smooth muscle cells; actives raise or lower the signal.

Read-out in experiment [6]: Vascular cell adhesion molecule 1 (VCAM1), VCAM1 (gene 7412)
Nature of the experiment: BSK_CASM3C_VCAM1: BioMAP Diversity Plus: CASM3C Assay for Vascular cell adhesion molecule 1 (VCAM1) Biomarker Activity (AID 2283055).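 Note: VCAM-1 protein level quantified by ELISA on the cells.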 Conditions: primary human coronary artery smooth muscle cells; actives raise or lower the signal.

Read-out in experiment [7]: Collagen III, COL3A1 (gene 1281)
Description: BSK_hDFCGF_CollagenIII: BioMAP Diversity Plus: hDFCGF Assay for Collagen III Biomarker Activity (AID 2283056). Conditions: primary human foreskin fibroblasts; actives raise or lower the signal. The method in brief: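 ELISA readout of Collagen III in human dermal (foreskin) fibroblasts, taken 24 h post-treatment. Gain or loss relative to DMSO vehicle fitted in both directions.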

Read-out in experiment [8]: Epidermal growth factor receptor (EGFR), EGFR (gene 1956)
Description: BSK_hDFCGF_EGFR: BioMAP Diversity Plus: hDFCGF Assay for Epidermal growth factor receptor (EGFR) Biomarker Activity (AID 2283057). Conditions: primary human foreskin fibroblasts; actives raise or lower the signal. The method in brief: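 Measured by ELISA: EGFR levels on primary human foreskin fibroblasts 24 h after chemical treatment, analysed relative to DMSO with bidirectional fitting.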

Read-out in experiment [9]: Interleukin-8 (IL8), CXCL8 (gene 3576)
Description: BSK_hDFCGF_IL8: BioMAP Diversity Plus: hDFCGF Assay for Interleukin-8 (IL8) Biomarker Activity (AID 2283058). Conditions: primary human foreskin fibroblasts; actives raise or lower the signal. Summed up:
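IL-8 levels read by ELISA at 24 hours after dosing human skin fibroblast cultures. Parallel SRB staining assessed overt cytotoxicity, and gain or loss of signal was fitted against DMSO control.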

The nature of experiment [10]: BSK_hDFCGF_Proliferation: Cell Proliferation Assessment in the BioMAP Diversity Plus: hDFCGF Assay (AID 2283059).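 Note: curves fitted for both rise and fall of signal versus DMSO baseline.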 Conditions: primary human foreskin fibroblasts. Summed up: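 Primary human foreskin fibroblasts, sub-confluent; […]; 10% TCA fix, 0.1% SRB stain, A560 total protein. Gain/loss fitted bidirectionally vs DMSO control.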
Read-out in experiment [11]: Macrophage colony-stimulating factor (MCSF), CSF1 (gene 1435)
Nature of the experiment: BSK_hDFCGF_MCSF: BioMAP Diversity Plus: hDFCGF Assay for Macrophage colony-stimulating factor (MCSF) Biomarker Activity (AID 2283060). Conditions: primary human foreskin fibroblasts; actives raise or lower the signal. The method in brief: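 M-CSF levels read by ELISA at 24 h post-dosing in human skin fibroblasts. Parallel cultures stained with SRB assessed cytotoxicity at the same time point; response fitted in both directions against the DMSO baseline.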

The nature of experiment [12]: BSK_hDFCGF_SRB: Viability Assessment in the BioMAP Diversity Plus: hDFCGF Assay (AID 2283061).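 Note: cells exposed to compound for 24 h before the read.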 Conditions: primary human foreskin fibroblasts. The method in brief:
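Viability was read as total protein: after 10% TCA fixation, wells were stained with 0.1% sulforhodamine B and read at 560 nm. Primary human foreskin fibroblasts were dosed for 24 h, with bidirectional fitting versus DMSO.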

Read-out in experiment [13]: TIMP metallopeptidase inhibitor 1 (TIMP1), TIMP1 (gene 7076)
Nature of the experiment: BSK_hDFCGF_TIMP1: BioMAP Diversity Plus: hDFCGF Assay for TIMP metallopeptidase inhibitor 1 (TIMP1) Biomarker Activity (AID 2283062). Conditions: primary human foreskin fibroblasts; actives raise or lower the signal. Summed up: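 TIMP-1 measured by ELISA 24 h after chemical dosing of primary human skin fibroblasts, with gain or loss fitted relative to DMSO. Parallel SRB staining (560 nm) monitored overt cytotoxicity.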

Read-out in experiment [14]: Matrix Metallopeptidase 1 (MMP1), MMP1 (gene 4312)
Nature of the experiment: BSK_hDFCGF_MMP1: BioMAP Diversity Plus: hDFCGF Assay for Matrix Metallopeptidase 1 (MMP1) Biomarker Activity (AID 2283064). Conditions: primary human foreskin fibroblasts; actives raise or lower the signal. The method in brief:
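Primary human foreskin fibroblasts exposed to chemicals for 24 h; MMP1 measured by ELISA. Cytotoxicity tracked by SRB staining in parallel cultures; bidirectional fit relative to DMSO.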

Read-out in experiment [15]: Vascular cell adhesion molecule 1 (VCAM1), VCAM1 (gene 7412)
Description: BSK_hDFCGF_VCAM1: BioMAP Diversity Plus: hDFCGF Assay for Vascular cell adhesion molecule 1 (VCAM1) Biomarker Activity (AID 2283065).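 For AC50: VCAM-1 protein level quantified by ELISA after 24 h chemical exposure.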 The settings on record: primary human foreskin fibroblasts; actives raise or lower the signal. Summed up:
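ELISA readout of VCAM-1 on human dermal fibroblast primary cultures, 24 h after chemical exposure. Gain or loss of signal fitted in both directions against DMSO baseline.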

Read-out in experiment [16]: Plasminogen activator inhibitor-1 (PAI1), SERPINE1 (gene 5054)
Nature of the experiment: BSK_hDFCGF_PAI1: BioMAP Diversity Plus: hDFCGF Assay for Plasminogen activator inhibitor-1 (PAI1) Biomarker Activity (AID 2283066). The settings on record: primary human foreskin fibroblasts; actives raise or lower the signal. Summed up:
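PAI-1 levels, determined by ELISA, served as the endpoint in human foreskin fibroblast cultures exposed to compound for 24 h, with DMSO as baseline.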

Read-out in experiment [17]: Intercellular Adhesion Molecule 1 (ICAM1), ICAM1 (gene 3383)
Nature of the experiment: BSK_KF3CT_ICAM1: BioMAP Diversity Plus: KF3CT Assay for Intercellular Adhesion Molecule 1 (ICAM1) Biomarker Activity (AID 2283067). Conditions: primary human keratinocytes with fibroblasts; actives raise or lower the signal. Summed up: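 Cell-surface ICAM-1 was measured by ELISA 24 h after dosing primary human skin keratinocytes co-cultured with fibroblasts. Parallel SRB staining tracked overt cytotoxicity. Gain or loss of signal was fitted relative to DMSO.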

Read-out in experiment [18]: Interferon-gamma inducible Protein 10 (IP10), CXCL10 (gene 3627)
Nature of the experiment: BSK_KF3CT_IP10: BioMAP Diversity Plus: KF3CT Assay for Interferon-gamma inducible Protein 10 (IP10) Biomarker Activity (AID 2283068). Conditions: primary human keratinocytes with fibroblasts; actives raise or lower the signal. Summed up:
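In a primary skin co-culture of keratinocytes and fibroblasts, IP-10 is quantified by ELISA at 24 h after dosing. SRB staining of parallel wells monitors overt toxicity. Curves are fitted both directions against DMSO.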

A short description of experiment [19]: BSK_KF3CT_SRB: Viability Assessment in the BioMAP Diversity Plus: KF3CT Assay (AID 2283069).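 Note: total protein by sulforhodamine B staining as a cytotoxicity measure; read 24 h after compound addition.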 Conditions: primary human keratinocytes with fibroblasts. Summed up:
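Human keratinocyte and foreskin fibroblast co-culture exposed to chemical for 24 h. Total protein measured in parallel cultures by 0.1% sulforhodamine B staining after 10% TCA fixation, read at 560 nm; bidirectional fit relative to DMSO.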

Read-out in experiment [20]: Monokine induced gamma interferon (MIG), CXCL9 (gene 4283)
Nature of the experiment: BSK_hDFCGF_MIG: BioMAP Diversity Plus: hDFCGF Assay for Monokine induced gamma interferon (MIG) Biomarker Activity (AID 2283063). The settings on record: primary human foreskin fibroblasts; actives raise or lower the signal. The method in brief:
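Human primary foreskin fibroblasts in the hDFCGF system, exposed to test chemical for 24 h; MIG measured by ELISA. Bidirectional curve fitting against DMSO negative control as activity baseline.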

Active and inactive are the calls of the source. Rule for the calls: active = hit-call score of the fitted dose curve at least 0.9, where 1 is the maximum; inactive = score below 0.9.

For `Oc1ccccc1-c1ccccc1`, the outcome in experiment [1], in [2], in experiment [3], in [4], in [5] and in experiment [6] was inactive. Besides, the result in [7], in [8], in experiment [9], in experiment [10], in experiment [11] and in experiment [12] was inactive. Moreover, the outcome in experiment [13], in experiment [14], in experiment [15], in experiment [16], in experiment [17] and in experiment [18] was inactive. Besides, the result in experiment [19] was inactive.

With `CNC(=S)S`, the outcome in experiment [1], in experiment [3], in [5], in experiment [6], in experiment [7] and in experiment [8] was inactive. Also, the outcome in experiment [9], in experiment [12], in [13], in experiment [20], in experiment [15] and in experiment [16] was inactive. In addition, the result in experiment [17] and in [19] was inactive. Also, the concentration at half-maximal activity (AC50) in [2] was 9.42 µM (active); in experiment [4] it was 20 µM (active); in [10] it was 20 µM (active); in [14] it was 7.89 µM (active); in experiment [18] it was 20.7 µM (active).

Consider `CC(C)Oc1cc(-n2nc(C(C)(C)C)oc2=O)c(Cl)cc1Cl`, for which the result in [1], in experiment [3], in experiment [5], in [6], in experiment [7] and in [8] was inactive. Moreover, the result in experiment [9], in experiment [13], in experiment [17] and in experiment [19] was inactive. Moreover, the AC50 in experiment [2] was 25.7 µM (active); in [4], 29.8 µM (active); in experiment [10], 29.5 µM (active); in experiment [11] it was 15.2 µM (active); in experiment [12], 28.6 µM (active); in experiment [14], 5.65 µM (active). Further, the AC50 in experiment [15] is 32 µM (active); in experiment [16], 24.4 µM (active); in experiment [18] it was 14.9 µM (active).

For `C#CCOS(=O)OC1CCCCC1Oc1ccc(C(C)(C)C)cc1` (stereo unspecified), the AC50 in experiment [1] was 20 µM (active); in experiment [2] it was 5.22 µM (active); in experiment [4], 7.97 µM (active); in [5], 11.2 µM (active); in experiment [7], 1.27 µM (active); in [9] it was 15.3 µM (active). Besides, the AC50 in [10] was 2.73 µM (active); in [11] it was 4.84 µM (active); in experiment [12], 3.73 µM (active); in experiment [13] it was 5.66 µM (active); in experiment [20], 13 µM (active); in experiment [14], 10 µM (active). Moreover, the AC50 in experiment [15] was 3.65 µM (active); in [16], 5.14 µM (active); in experiment [18] it was 12.8 µM (active); in experiment [19], 9.7 µM (active). Further, the result in [3], in [6], in experiment [8] and in [17] was inactive.

Consider `N#Cc1nn(-c2c(Cl)cc(C(F)(F)F)cc2Cl)c(N)c1S(=O)C(F)(F)F` (stereo unspecified), for which the AC50 in [1] was 24.9 µM (active); in experiment [2], 21.9 µM (active); in experiment [4], 2.24 µM (active); in [6] it was 23.6 µM (active); in experiment [8], 1.71 µM (active); in experiment [18] it was 29.1 µM (active). Besides, the outcome in [3], in [5], in experiment [7], in experiment [9], in experiment [10] and in [11] was inactive. For the same compound, the result in experiment [12], in experiment [13], in [14], in [15], in experiment [16] and in [17] was inactive. In experiment [19], the outcome was inactive.

As to `CCCCC(CC)COC(=O)c1ccccc1C(=O)OCC(CC)CCCC` (stereo unspecified), the outcome in experiment [1], in [2], in experiment [3], in [5], in [6] and in experiment [7] was inactive. For the same compound, the result in experiment [8], in experiment [9], in experiment [11], in experiment [12], in experiment [13] and in experiment [20] was inactive. Further, the outcome in [14], in [15], in [16], in experiment [17] and in [19] was inactive. For the same compound, the figures for the AC50 in experiment [4], in [10] and in experiment [18] were 16.6 µM (active), 4.85 µM (active) and 15.1 µM (active), respectively.

These data come from PubChem BioAssay (EPA / NIEHS).
